The source of these data is PubChem BioAssay (EPA / NIEHS).

Assay [1] concerns the target Bile acid receptor (Homo sapiens) (UniProt Q96RI1). As to the kind of experiment: ATG_FXR_TRANS: Attagene TRANS-FACTORIAL HepG2 Assay for Farnesoid X Receptor (FXR) (AID 2282979; active = hit-call score of the fitted dose curve at least 0.9, where 1 is the maximum;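 note: hits raise reporter mRNA above DMSO so AC50 marks FXR activation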). The settings on record: HepG2 Attagene TRANS FXR-GAL4 reporter transcription. The gist of the method: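 HepG2 cells were transiently transfected with GAL4-UAS reporters driven by chimeric NR-Gal4 proteins and dosed for 24 h. Reporter mRNA was quantified by RT-PCR, fluorescent labelling, HpaI digestion and capillary electrophoresis, with gain of signal scored versus DMSO.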

Assay [2] has as its target Oxysterols receptor LXR-alpha (Homo sapiens) (UniProt Q13133). Briefly: ATG_LXRa_TRANS: Attagene TRANS-FACTORIAL HepG2 Assay for human Liver X Receptor alpha (LXRa) (AID 2282980; active = hit-call score of the fitted dose curve at least 0.9, where 1 is the maximum). As to conditions: HepG2 Attagene TRANS reporter, LXRa transactivation. The gist of the method: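 HepG2 cells transiently transfected with GAL4-UAS reporter units for chimeric NR-Gal4 proteins, exposed to chemicals for 24 h. Reporter mRNA quantified by RT-PCR and capillary electrophoresis; gain of signal fitted relative to DMSO.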

Assay [3] has as its target Oxysterols receptor LXR-beta (Homo sapiens) (UniProt P55055). As to the kind of experiment: ATG_LXRb_TRANS: Attagene TRANS-FACTORIAL HepG2 Assay for human Liver X Receptor beta (LXRb) (AID 2282981; active = hit-call score of the fitted dose curve at least 0.9, where 1 is the maximum). As to conditions: HepG2 Attagene TRANS GAL4-LXRb reporter, mRNA. The gist of the method: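 Multiplexed reporter assay, HepG2, 24 h dosing. Fluorescence of labelled RT-PCR products after capillary electrophoresis gives transcript level; positive fitting direction relative to DMSO.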

Assay [4] can be described thus: ATG_M_06_TRANS: Attagene TRANS-FACTORIAL HepG2 Assay for M06 Transcription Factor (Internal Marker) (AID 2282983; active = hit-call score of the fitted dose curve at least 0.9, where 1 is the maximum). The settings on record: HepG2 Attagene TRANS M06 internal marker reporter. The method, boiled down: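 mRNA levels of a reporter transcript, quantified as FAM fluorescence on capillary electrophoresis, served as readout. HepG2 cells expressing exogenous GAL4-chimera reporter constructs were exposed for 24 h. Gain of signal over DMSO was evaluated.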

The nature of assay [5]: ATG_M_32_TRANS: Attagene TRANS-FACTORIAL HepG2 Assay for M32 Transcription Factor (Internal Marker) (AID 2282984; active = hit-call score of the fitted dose curve at least 0.9, where 1 is the maximum;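 note: transcript level of a background control reporter unit measured by RT-PCR and capillary electrophoresis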). As to conditions: HepG2 Attagene TRANS M32 internal marker reporter. The method, boiled down:
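Internal-marker readout from a multiplexed transcription reporter panel. HepG2 cells were transfected with GAL4-UAS reporter units, treated 24 hours, and reporter transcript levels determined by fluorescence after RT-PCR and capillary separation.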

Assay [6] concerns the target Nuclear receptor subfamily 4 group A member 2 (Homo sapiens) (UniProt P43354). Briefly: ATG_NURR1_TRANS: Attagene TRANS-FACTORIAL HepG2 Assay for human Nuclear Receptor Related Protein 1 (NURR1) (AID 2282985; active = hit-call score of the fitted dose curve at least 0.9, where 1 is the maximum). The settings on record: HepG2 Attagene TRANS reporter, mRNA readout. The method, boiled down: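 Endpoint: reporter mRNA increase relative to DMSO. HepG2 cells transfected with reporter units, treated 24 h; RNA processed by RT-PCR, labelling, HpaI digestion and capillary electrophoresis.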

Assay [7] deals with Transcriptional activator Myb (Homo sapiens) (UniProt P10242). As to the kind of experiment: ATG_Myb_CIS: Attagene CIS-FACTORIAL HepG2 Assay for human Myeloblastosis (Myb) Proto-Oncogene Transcription Factor (AID 2282986). The settings on record: HepG2 Attagene CIS-FACTORIAL Myb reporter transcription; actives raise or lower the signal. The method, boiled down:
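Multiplexed cis-reporter system in HepG2: transient transfection, 24 h treatment, mRNA readout by RT-PCR and capillary electrophoresis. Both increases and decreases are scored versus DMSO negative control.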

Assay [8] addresses Nuclear respiratory factor 1 (Homo sapiens) (UniProt Q16656). Briefly: ATG_NRF1_CIS: Attagene CIS-FACTORIAL HepG2 Assay for human Nuclear Respiratory Factor 1 (NRF1) Orphan Gene (AID 2282987). As to conditions: HepG2 NRF1 cis-element reporter, Attagene multiplex; actives raise or lower the signal. The method, boiled down: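 Endogenous factor activity was captured via cis-element-driven reporter transcripts in HepG2 cells. Following 24 h chemical treatment, transcripts were quantified by RT-PCR and capillary electrophoresis.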

Assay [9] in a line: ATG_NFI_CIS: Attagene CIS-FACTORIAL HepG2 Assay for human Nuclear Factor I (NFI) (AID 2282989). As to conditions: HepG2 cis-regulatory reporter, NFI response element transcription; actives raise or lower the signal. The gist of the method: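 Read-out: reporter mRNA via RT-PCR plus capillary electrophoresis with fluorescence detection. Transiently transfected HepG2 (endogenous TF activity on cis promoters), 24 h compound exposure; gain or loss of signal fitted against DMSO.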

Assay [10] is described as follows: ATG_NF_kB_CIS: Attagene CIS-FACTORIAL HepG2 Assay for human Nuclear Factor Kappa B (NF-kB) (AID 2282991). The settings on record: HepG2 Attagene cis-factorial NF-kB reporter mRNA; actives raise or lower the signal. The gist of the method:
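After 24 h compound incubation, transfected HepG2 cells yield total RNA; reporter cDNA is PCR-amplified, end-labelled with 6-FAM, HpaI-digested and analysed on a genetic analyser. Endogenous factor activity, DMSO-referenced bidirectional fit.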

Assay [11] can be described thus: ATG_NRF2_ARE_CIS: Attagene CIS-FACTORIAL HepG2 Assay for human Nuclear Factor Erythroid 2 Related Factor 2 (NFR2) response to Antioxidant Response Elements (ARE) (AID 2282992). As to conditions: HepG2 Attagene ARE/NRF2 reporter, transcription factor activity; actives raise or lower the signal. The method, boiled down:
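Using transiently transfected HepG2 cells exposed for 24 h, reporter mRNA levels were determined by RT-PCR with fluorescent primer extension and capillary electrophoresis, analysed for gain or loss of signal against DMSO.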

Assay [12] in a line: ATG_Oct_MLP_CIS: Attagene CIS-FACTORIAL HepG2 Assay for human Octamer-Binding Transcription Factor (Oct) (AID 2282993). The settings on record: HepG2 Attagene cis-factorial Oct reporter, mRNA; actives raise or lower the signal. The gist of the method: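 Read-out: reporter mRNA via RT-PCR plus capillary electrophoresis of 6-FAM-labelled fragments. Transiently transfected HepG2, 24 h exposure, endogenous TF activity on cis elements. Gain or loss of signal fitted relative to DMSO.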

In assay [13] the target is Cellular tumor antigen p53 (Homo sapiens) (UniProt P04637). Briefly: ATG_p53_CIS: Attagene CIS-FACTORIAL HepG2 Assay for human p53 Transcription Factor (AID 2282994). The settings on record: HepG2 p53 cis-element reporter, Attagene mRNA; actives raise or lower the signal. The method, boiled down: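 In HepG2 cells, reporter transcription units under cis-regulatory promoters were transiently introduced. Following 24 h treatment, RNA was processed to labelled, digested cDNA fragments read by capillary electrophoresis; fitting was bidirectional versus DMSO.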

Assay [14] can be described thus: BSK_3C_TissueFactor: BioMAP Diversity Plus: 3C Assay for Tissue Factor Biomarker Activity (AID 2282997). The settings on record: BioMAP 3C HUVEC, tissue factor biomarker readout; actives raise or lower the signal. The method, boiled down: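 Tissue Factor measured by ELISA, 24 h after treatment of primary HUVEC in the BioMAP 3C setting.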
A short description of assay [15]: BSK_3C_uPAR: BioMAP Diversity Plus: 3C Assay for Urokinase-type plasminogen activator receptor (uPAR) Biomarker Activity (AID 2282998). The settings on record: BioMAP 3C HUVEC, uPAR biomarker ELISA; actives raise or lower the signal. The method, boiled down: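 HUVEC primary cells; 24 h post-dose; uPAR by ELISA; gain or loss of signal fitted bidirectionally vs DMSO baseline.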
A general note: In an ELISA, binding on a coated surface is turned into a signal by an enzyme label.

Assay [16] can be described thus: BSK_3C_VCAM1: BioMAP Diversity Plus: 3C Assay for Vascular cell adhesion molecule 1 (VCAM1) Biomarker Activity (AID 2282999). The settings on record: BioMAP 3C HUVEC, VCAM1 ELISA, cytokine-stimulated; actives raise or lower the signal. The method, boiled down: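 HUVEC primary cells, 24 h compound exposure; VCAM-1 by ELISA; gain/loss of signal fitted bidirectionally vs DMSO baseline.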

The target in assay [17] is Hepatocyte nuclear factor 4-alpha (Homo sapiens) (UniProt P41235). Briefly: ATG_HNF4a_TRANS: Attagene TRANS-FACTORIAL HepG2 Assay for human Hepatocyte Nuclear Factor 4 alpha (HNF4a) (AID 2282982; active = hit-call score of the fitted dose curve at least 0.9, where 1 is the maximum). As to conditions: HepG2 HNF4a transactivation reporter, mRNA readout. The method, boiled down: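 Endpoint reflects transcriptional activation of a GAL4-UAS reporter by an HNF4a-GAL4 chimera in transfected HepG2 cells, 24 h post-dosing. Fluorescence from RT-PCR products separated by capillary electrophoresis; DMSO baseline.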

Assay [18] has as its target Myc proto-oncogene protein (Homo sapiens) (UniProt P01106). Briefly: ATG_Myc_CIS: Attagene CIS-FACTORIAL HepG2 Assay for human Myelocytomatosis (Myc) Proto-Oncogene Transcription Factor (AID 2282990). The settings on record: HepG2, Attagene cis-reporter transcription factor activity; actives raise or lower the signal. The method, boiled down: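 Transiently transfected HepG2 cells bearing cis-promoter reporter units for endogenous transcription factors; 24 h exposure. Reporter mRNA measured by RT-PCR, 6-FAM primer extension, HpaI cut and capillary electrophoresis; bidirectional fit relative to DMSO.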

The target in assay [19] is Glucocorticoid receptor (Homo sapiens) (UniProt P04150). As to the kind of experiment: ATG_GR_TRANS: Attagene TRANS-FACTORIAL HepG2 Assay for human Glucocorticoid Receptor (GR) (AID 2282978; active = hit-call score of the fitted dose curve at least 0.9, where 1 is the maximum;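 note: activators score as hits since higher reporter transcript over DMSO is fitted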). As to conditions: HepG2 Attagene TRANS GR reporter, mRNA transcription. The gist of the method: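 HepG2 transient transfection, multiple reporter units, GAL4-UAS under NR-GAL4 chimera control. 24 h treatment. Reporter mRNA by RT-PCR/CE fluorescence, DMSO as negative control.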

Results filed as inconclusive are left out. The source holds several records for some structures; these can differ, active in one and inactive in another. Active and inactive are the calls of the source. Rule for the calls, unless noted: active = hit-call score of the fitted dose curve at least 0.9, where 1 is the maximum; inactive = score below 0.9.

Oxysterols receptor LXR-alpha (Homo sapiens), sequence (Q13133 whole entry, looked up, the tested form may be a part): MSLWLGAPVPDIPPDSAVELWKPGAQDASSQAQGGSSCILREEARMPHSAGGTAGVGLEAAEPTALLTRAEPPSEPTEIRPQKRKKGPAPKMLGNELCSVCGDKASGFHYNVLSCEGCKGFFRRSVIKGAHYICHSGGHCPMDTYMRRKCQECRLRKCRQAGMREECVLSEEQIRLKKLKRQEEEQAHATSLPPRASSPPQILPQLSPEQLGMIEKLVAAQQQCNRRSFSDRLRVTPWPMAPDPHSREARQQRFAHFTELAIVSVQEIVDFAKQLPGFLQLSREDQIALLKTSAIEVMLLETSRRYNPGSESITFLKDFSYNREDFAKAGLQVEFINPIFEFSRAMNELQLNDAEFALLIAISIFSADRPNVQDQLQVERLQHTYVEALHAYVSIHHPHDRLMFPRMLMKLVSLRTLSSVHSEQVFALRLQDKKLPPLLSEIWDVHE
Cellular tumor antigen p53 (Homo sapiens), sequence (P04637 whole entry, looked up, the tested form may be a part): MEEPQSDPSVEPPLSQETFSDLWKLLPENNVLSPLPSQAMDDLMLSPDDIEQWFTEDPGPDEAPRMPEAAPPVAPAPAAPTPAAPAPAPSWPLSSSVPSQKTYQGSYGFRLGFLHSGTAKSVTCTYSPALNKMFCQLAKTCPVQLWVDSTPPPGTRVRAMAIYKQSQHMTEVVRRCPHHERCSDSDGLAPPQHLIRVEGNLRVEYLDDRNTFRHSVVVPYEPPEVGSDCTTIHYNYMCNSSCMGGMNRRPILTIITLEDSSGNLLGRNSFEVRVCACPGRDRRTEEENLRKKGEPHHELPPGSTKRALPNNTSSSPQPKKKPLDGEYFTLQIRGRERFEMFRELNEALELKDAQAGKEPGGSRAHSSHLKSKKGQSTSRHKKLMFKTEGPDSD
Transcriptional activator Myb (Homo sapiens), sequence (P10242 whole entry, looked up): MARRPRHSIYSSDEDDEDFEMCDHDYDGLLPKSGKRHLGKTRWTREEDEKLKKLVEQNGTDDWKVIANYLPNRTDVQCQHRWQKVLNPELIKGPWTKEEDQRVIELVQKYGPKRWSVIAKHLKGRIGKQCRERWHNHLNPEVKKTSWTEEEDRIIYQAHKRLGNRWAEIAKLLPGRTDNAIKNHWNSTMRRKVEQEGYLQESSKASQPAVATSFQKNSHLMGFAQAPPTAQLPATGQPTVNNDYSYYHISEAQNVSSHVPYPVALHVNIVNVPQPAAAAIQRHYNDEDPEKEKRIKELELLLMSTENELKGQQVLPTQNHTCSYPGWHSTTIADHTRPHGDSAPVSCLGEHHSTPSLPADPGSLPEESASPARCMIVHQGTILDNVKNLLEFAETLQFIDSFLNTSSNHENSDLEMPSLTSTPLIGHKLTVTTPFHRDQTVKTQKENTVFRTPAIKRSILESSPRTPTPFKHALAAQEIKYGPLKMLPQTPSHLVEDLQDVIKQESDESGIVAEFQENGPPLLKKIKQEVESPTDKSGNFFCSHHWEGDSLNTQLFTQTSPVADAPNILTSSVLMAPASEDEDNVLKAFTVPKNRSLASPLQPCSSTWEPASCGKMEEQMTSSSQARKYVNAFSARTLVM
Myc proto-oncogene protein (Homo sapiens), sequence (P01106 whole entry, looked up): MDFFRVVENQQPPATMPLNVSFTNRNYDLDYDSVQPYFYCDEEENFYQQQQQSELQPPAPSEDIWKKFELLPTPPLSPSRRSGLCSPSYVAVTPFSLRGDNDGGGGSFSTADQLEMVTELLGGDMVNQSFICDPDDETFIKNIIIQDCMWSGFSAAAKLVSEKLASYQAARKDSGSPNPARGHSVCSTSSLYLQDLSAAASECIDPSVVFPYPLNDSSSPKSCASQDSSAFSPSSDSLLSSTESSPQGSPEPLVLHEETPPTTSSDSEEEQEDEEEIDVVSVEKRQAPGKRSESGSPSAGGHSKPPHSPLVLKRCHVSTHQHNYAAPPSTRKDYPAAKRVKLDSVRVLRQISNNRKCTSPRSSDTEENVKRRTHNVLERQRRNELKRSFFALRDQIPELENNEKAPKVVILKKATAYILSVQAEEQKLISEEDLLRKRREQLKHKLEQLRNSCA
Nuclear receptor subfamily 4 group A member 2 (Homo sapiens), sequence (P43354 whole entry, looked up): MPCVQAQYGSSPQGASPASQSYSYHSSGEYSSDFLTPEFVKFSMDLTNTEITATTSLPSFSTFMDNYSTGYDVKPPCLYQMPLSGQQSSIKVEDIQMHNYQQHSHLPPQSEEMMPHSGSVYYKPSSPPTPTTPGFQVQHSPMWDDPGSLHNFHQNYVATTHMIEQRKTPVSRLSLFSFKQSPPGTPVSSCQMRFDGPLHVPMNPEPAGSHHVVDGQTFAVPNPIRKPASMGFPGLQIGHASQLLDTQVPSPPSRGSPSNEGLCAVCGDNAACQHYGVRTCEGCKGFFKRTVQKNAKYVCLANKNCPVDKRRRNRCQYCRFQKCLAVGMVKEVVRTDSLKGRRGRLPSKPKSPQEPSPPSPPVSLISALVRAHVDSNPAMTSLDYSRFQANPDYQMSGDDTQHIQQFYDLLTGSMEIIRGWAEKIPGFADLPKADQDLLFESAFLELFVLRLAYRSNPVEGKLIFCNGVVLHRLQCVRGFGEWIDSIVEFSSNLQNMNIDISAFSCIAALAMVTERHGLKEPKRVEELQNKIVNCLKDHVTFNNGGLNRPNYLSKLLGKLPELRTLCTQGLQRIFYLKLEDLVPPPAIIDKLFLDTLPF
Nuclear respiratory factor 1 (Homo sapiens), sequence (Q16656 whole entry, looked up): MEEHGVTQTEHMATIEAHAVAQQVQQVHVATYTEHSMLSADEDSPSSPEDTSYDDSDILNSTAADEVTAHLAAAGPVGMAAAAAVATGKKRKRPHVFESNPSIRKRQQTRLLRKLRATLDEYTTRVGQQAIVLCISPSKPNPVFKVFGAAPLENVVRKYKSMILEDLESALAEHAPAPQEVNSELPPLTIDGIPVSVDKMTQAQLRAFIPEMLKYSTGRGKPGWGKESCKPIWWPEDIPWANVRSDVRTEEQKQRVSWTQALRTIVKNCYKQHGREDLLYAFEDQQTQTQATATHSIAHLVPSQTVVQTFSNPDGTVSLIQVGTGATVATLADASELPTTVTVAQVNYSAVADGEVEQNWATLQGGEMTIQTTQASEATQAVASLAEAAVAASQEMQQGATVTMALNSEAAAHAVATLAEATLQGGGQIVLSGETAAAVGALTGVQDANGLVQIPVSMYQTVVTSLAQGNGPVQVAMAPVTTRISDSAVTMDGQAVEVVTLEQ
Hepatocyte nuclear factor 4-alpha (Homo sapiens), sequence (P41235 whole entry, looked up, the tested form may be a part): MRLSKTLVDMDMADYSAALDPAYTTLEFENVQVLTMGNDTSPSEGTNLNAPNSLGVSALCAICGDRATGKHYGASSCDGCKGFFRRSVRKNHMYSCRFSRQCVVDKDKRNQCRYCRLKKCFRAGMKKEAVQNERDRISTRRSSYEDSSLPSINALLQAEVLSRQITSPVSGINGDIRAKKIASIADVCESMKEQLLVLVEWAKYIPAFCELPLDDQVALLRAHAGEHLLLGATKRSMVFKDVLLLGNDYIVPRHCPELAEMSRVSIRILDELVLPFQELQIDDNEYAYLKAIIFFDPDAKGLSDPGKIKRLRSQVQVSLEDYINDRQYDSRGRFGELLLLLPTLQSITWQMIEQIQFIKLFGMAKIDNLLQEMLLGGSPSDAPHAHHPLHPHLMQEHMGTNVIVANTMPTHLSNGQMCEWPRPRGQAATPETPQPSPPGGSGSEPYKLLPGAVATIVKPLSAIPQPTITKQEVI
Oxysterols receptor LXR-beta (Homo sapiens), sequence (P55055 whole entry, looked up, the tested form may be a part): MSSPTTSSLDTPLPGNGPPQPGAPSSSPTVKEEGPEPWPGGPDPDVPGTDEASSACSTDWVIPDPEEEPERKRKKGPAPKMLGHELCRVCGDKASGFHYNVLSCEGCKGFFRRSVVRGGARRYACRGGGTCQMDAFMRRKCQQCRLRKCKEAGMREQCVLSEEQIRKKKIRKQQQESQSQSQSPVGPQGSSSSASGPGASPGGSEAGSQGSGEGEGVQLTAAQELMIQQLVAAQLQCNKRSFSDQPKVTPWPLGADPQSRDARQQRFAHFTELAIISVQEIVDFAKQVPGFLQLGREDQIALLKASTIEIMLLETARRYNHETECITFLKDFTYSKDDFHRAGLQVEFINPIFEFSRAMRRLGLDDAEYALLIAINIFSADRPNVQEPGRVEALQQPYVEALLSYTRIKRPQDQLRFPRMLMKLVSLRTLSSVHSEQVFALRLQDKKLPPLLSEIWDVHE
Glucocorticoid receptor (Homo sapiens), sequence (P04150 whole entry, looked up, the tested form may be a part): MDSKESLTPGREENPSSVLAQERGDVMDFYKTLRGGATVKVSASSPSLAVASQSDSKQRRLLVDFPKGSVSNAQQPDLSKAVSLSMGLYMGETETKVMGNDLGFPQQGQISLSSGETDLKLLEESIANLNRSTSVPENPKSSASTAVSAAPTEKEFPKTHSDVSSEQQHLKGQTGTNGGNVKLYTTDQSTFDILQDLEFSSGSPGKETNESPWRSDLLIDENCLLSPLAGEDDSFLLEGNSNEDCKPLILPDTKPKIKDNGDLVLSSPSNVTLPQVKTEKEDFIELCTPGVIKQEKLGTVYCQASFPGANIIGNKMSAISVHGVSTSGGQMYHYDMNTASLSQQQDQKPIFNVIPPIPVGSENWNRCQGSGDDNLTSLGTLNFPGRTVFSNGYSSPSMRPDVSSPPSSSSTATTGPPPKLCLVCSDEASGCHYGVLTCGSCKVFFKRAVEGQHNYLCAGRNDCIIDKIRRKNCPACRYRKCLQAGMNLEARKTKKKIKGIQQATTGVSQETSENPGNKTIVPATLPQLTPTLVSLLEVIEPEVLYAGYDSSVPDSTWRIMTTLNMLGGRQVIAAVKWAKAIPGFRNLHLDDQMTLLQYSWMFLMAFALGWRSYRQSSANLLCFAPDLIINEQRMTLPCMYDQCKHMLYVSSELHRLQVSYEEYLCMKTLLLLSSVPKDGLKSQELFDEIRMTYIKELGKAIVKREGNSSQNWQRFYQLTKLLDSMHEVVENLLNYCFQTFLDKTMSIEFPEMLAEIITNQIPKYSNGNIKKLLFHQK

One may read the AC50 as the midpoint of the concentration-response curve, whichever way the signal moves. As to `CCCSP(=O)(OCC)Oc1ccc(Br)cc1Cl` (stereo unspecified), the molecule was called inactive in [1], in [2], in [3], in assay [4], in [5] and in assay [6]. The outcome in assay [7], in assay [8], in [9], in assay [10], in [13] and in [14] was inactive. Also, the result in [15] and in [16] was inactive. Further, the AC50 in [11] was 2.73 µM (active); in assay [12], 2.03 µM (active).

On to `CN(C)[C@@H]1C(=O)C(C(N)=O)=C(O)[C@@]2(O)C(=O)C3=C(O)c4c(O)cccc4[C@@](C)(O)[C@H]3[C@H](O)[C@@H]12`, for which the outcome in assay [2], in [3], in assay [17], in [4], in [5] and in assay [6] was inactive. Besides, the result in [7], in assay [8], in assay [18], in [11], in assay [12] and in assay [14] was inactive. In addition, the result in assay [15] and in assay [16] was inactive. Moreover, the AC50 in assay [11] was 20.8 µM (active); in [12], 13.6 µM (active).

For the molecule `CCOP(=S)(OCC)Oc1cc(C)nc(C(C)C)n1`, the molecule was called inactive in assay [19], in assay [2], in assay [3], in assay [4], in [6] and in assay [7]. In addition, the molecule was classed as inactive in assay [8], in assay [10], in [12], in assay [13], in [14] and in assay [15]. The result in assay [16] was inactive.

Regarding `CC(C)N(C(=O)SCC(Cl)=C(Cl)Cl)C(C)C`, the AC50 in [2] was 29.1 µM (active); in [3], 20.1 µM (active); in [11], 13.5 µM (active); in assay [12], 24.7 µM (active); in assay [14], 32.9 µM (active); in [15], 32.2 µM (active). For the same molecule, the AC50 in assay [16] was 35.5 µM (active). Further, the outcome in [17], in assay [4], in assay [5], in [6], in assay [7] and in assay [8] was inactive. Moreover, the call in assay [9], in [10] and in assay [13] was inactive.
